# Results reported in PubChem BioAssay AID652042 (Broad Institute, 2013).
# Out of some 1,100 compounds screened, about 350 (32%) were called active. No rule for the calls is given here. These entries were drawn from the full list. Measured potencies and affinities stand elsewhere.
# Test: viability loss in CEM21 cells – cell-based, CellTiter-Glo luminescence, cherry-picked, cytotoxicity control for viral fusion inhibitor project, dose response (AID 652042)
# Details: CellTiter-Glo ATP luminescence, 24 h; series mostly up to 35 µM; activity change, negative = cytotoxicity: at the top concentration
row,Compound,"activity change, negative = cytotoxicity"
1,Clc1ccc2c(c1)C1=C(C(c3ccncc3)O2)C(c2ccc(Br)cc2)n2ncnc2N1 (stereo not given),-15.2% (inactive)
2,CCS(=O)(=O)N1Cc2ccccc2CC1C(=O)NCC12CC3CC(CC(C3)C1)C2 (stereo not given),-8.57% (inactive)
3,CCN1C[C@@H]2[C@@H]3C(=O)N(Cc4ccccc4)C(=O)[C@@H]3[C@](CC)(C1=O)N2C(=O)c1ccc(C(C)(C)C)cc1,-8.21% (inactive)
4,C[C@@]12C(=O)N(Cc3ccc(F)cc3)CC(=O)N1[C@H]1c3cc(Cl)ccc3OC[C@@H]1[C@@H]2c1ccccc1,-14.9% (inactive)
5,COc1ccc2c(c1)[C@H]1[C@H](CO2)[C@H](c2ccccc2)[C@]2(C)C(=O)Nc3cc(OC)c(OC)cc3C(=O)N12,-21.9% (inactive)
6,O=C(O)c1cccc(COc2ccc3c(c2)CCC3)c1,-6.13% (inactive)
7,COc1ccc([C@H]2/C=C\CN(C(=O)C3CC3)[C@@H](C)C(=O)N2Cc2ccc(F)cc2)cc1,-13% (inactive)
8,CCC(C)(C)NC(=O)C(c1ccc(C)cc1)N(CC1CCCO1)C(=O)c1csnn1 (stereo not given),-7.66% (inactive)
9,O=C(CN1CCCN(Cc2ccc(F)cc2Cl)C1=O)NC1CCCCCCC1,-13.4% (inactive)
10,CCN(CCn1cccn1)C(=O)CC1C(=O)NCCN1CCc1ccccc1 (stereo not given),0.382% (inactive)
11,O=C(C[C@H]1C[C@@H]2c3cc(NC(=O)C4CCC4)ccc3O[C@@H]2[C@@H](CO)O1)NCC(F)(F)F,0.34% (inactive)
12,Cc1ccc(C)c(CS(=O)(=O)c2cn(CC(=O)N3CCC(C)CC3)c3ccccc23)c1,-0.307% (inactive)
13,CCCCN1CC(=O)N2[C@H]3c4ccccc4OC[C@@H]3[C@H](c3ccccc3)[C@]2(C)C1=O,-0.526% (inactive)
14,COc1cc(CSc2nnnn2-c2ccc(C)cc2)cc(OC)c1OC,-10.6% (inactive)
15,Cc1ccc(-n2nnnc2SCn2nnc3ccccc3c2=O)c(C)c1,-14.6% (inactive)
16,O=C(NCc1ccccc1)[C@@H]1CCCN1C(=O)[C@@H]1CCCN1C(=O)c1cccc2ccccc12,-11.3% (inactive)
17,Cc1ccc(S(=O)(=O)N2CCC(=O)N(CCOCc3ccc(C(F)(F)F)cc3)CC2)cc1,-20.8% (inactive)
18,NC(=O)c1sc2nc3c(c(-c4ccccc4)c2c1N)CCC3,-5.51% (inactive)
19,COc1ccc(N(CC(=O)NCCSCc2ccc(Cl)cc2)S(C)(=O)=O)cc1Cl,-10.3% (inactive)
20,Cc1ccc(N2C(=O)N3[C@H](c4cccc(C)c4)[C@@H]4C(=O)N(Cc5ccccc5)C(=O)[C@@H]4[C@]3(C)C2=O)cc1,-4.42% (inactive)
21,O=C(NCc1ccco1)c1ccc(Cn2c(=O)c3sccc3n(Cc3ccc(F)cc3)c2=O)cc1,-5.39% (inactive)
22,CC(=O)Nc1ccc(C(=O)OCC(=O)NC(=O)NCc2ccccc2)cc1,0.697% (inactive)
23,CCCOc1ccc(C(F)(F)F)cc1NC(=O)CCc1c(C)noc1C,-8.86% (inactive)
24,CCN(C[C@H]1N[C@@](CC)(C(=O)OC)[C@H]2C(=O)N(Cc3ccccc3)C(=O)[C@@H]12)S(=O)(=O)c1ccc(OC)cc1,-6.24% (inactive)
25,O=C1CC(C(=O)N(CC2CCCO2)C(C(=O)NC2CCCCC2)c2ccncc2)CS1 (stereo not given),4.43% (inactive)
26,OC1(c2ccc(OC(F)F)cc2)CSC(=Nc2cccnc2)N1C1CC1 (stereo not given),-22.7% (inactive)
27,C[C@H]1CN([C@@H](C)CO)C(=O)Cc2cc(NC(=O)Cc3ccccc3)ccc2O[C@H]1CN(C)S(=O)(=O)c1cccs1,1.15% (inactive)
28,COc1ccc(S(=O)(=O)N(C)C[C@@H]2Oc3ccc(NC(=O)C4CCCCC4)cc3CC(=O)N([C@@H](C)CO)C[C@@H]2C)cc1,-3.64% (inactive)

row,Compound,"activity change, negative = cytotoxicity"
1,Cc1noc(C)c1S(=O)(=O)N(C)C[C@@H]1Oc2ccc(NC(=O)NC3CCCCC3)cc2CC(=O)N([C@H](C)CO)C[C@@H]1C,-9.64% [at 30 µM] (inactive)
2,CC(C)(C)c1ccc(-c2noc(CCC(=O)NCC3CCCO3)n2)cc1 (stereo not given),-13.5% (inactive)
3,O=C(c1cc(COc2cccc(C(F)(F)F)c2)on1)N1CCC(c2ccncc2)CC1,-23.1% (inactive)
4,CCCNC(=O)C[C@@H]1C[C@H]2c3cc(NC(=O)Cc4ccncc4)ccc3O[C@H]2[C@@H](CO)O1,1.01% [at 30 µM] (inactive)
5,O=C(NCCc1ccccc1F)c1ccc2c(c1)OCCO2,-9.56% (inactive)
6,O=C(CCNC(=O)c1ccc(Br)cc1)NNC(=O)COc1ccccc1F,-0.033% (inactive)
7,COc1ccc(NS(=O)(=O)c2ccc3c(c2)OCCO3)cc1OC,-4.08% (inactive)
8,Nc1c(S(=O)(=O)c2ccccc2)cnc2c(-c3ccc(F)cc3)cnn12,-10.5% (inactive)
9,COC(=O)CNC(c1ccccc1)c1cc(C)ccc1NC(=O)CNC(=O)OCc1ccccc1 (stereo not given),-14.7% (inactive)
10,COc1ccc(C(C(=O)NC(C)(C)C)N(CCC(C)C)C(=O)CCC(=O)Nc2cc(C)on2)cc1 (stereo not given),-2.75% (inactive)
11,CCN(CC)c1nc(Nc2ccccc2)nc(Oc2ccc(=O)[nH]n2)n1,4.68% [at 16 µM] (inactive)
12,COc1ccc2c(c1)OC[C@H]1[C@H]2N2C(=O)CN(Cc3ccc(C)cc3)C(=O)[C@@]2(C)[C@H]1c1ccccc1,-14.1% (inactive)
13,C[C@H]1NC(=O)[C@@]2(C)[C@H](c3ccccc3)[C@H]3COc4ccccc4[C@@H]3N2C1=O,7.71% (inactive)
14,Cc1ccc(-n2nc3c(c2NC(=O)c2ccco2)CS(=O)C3)cc1 (stereo not given),-4.33% (inactive)
15,C=CCN1C(=S)CC(c2ccccc2)=Nc2ccccc21,-16% (inactive)
16,O=C(c1ccc2c(c1)OCO2)N(CC1CCCO1)C1(C(=O)NC2CCCCC2)CCCCC1 (stereo not given),-10.1% (inactive)
17,CON(C)c1nc(OCCNC(=O)OCc2ccc(Cl)cc2C)nc(N(C)C)n1,-10.7% (inactive)
18,Cc1ccc(S(=O)(=O)N2CCCCC2)cc1C(=O)NCCC1=CCCCC1,-13.4% (inactive)
19,Cc1ccc(C(=O)NCc2ccccn2)cc1S(=O)(=O)N1CCCCC1,5.44% (inactive)
20,O=S(=O)(NCC[C@@H]1CC[C@@H](NS(=O)(=O)c2ccccc2Cl)[C@H](CO)O1)c1ccc(Cl)cc1,-6.87% (inactive)
21,O=S(=O)(NCC[C@H]1CC[C@H](NS(=O)(=O)c2ccccc2Cl)[C@H](CO)O1)c1ccc(Cl)cc1,-9.94% [at 30 µM] (inactive)
22,COc1cc(-c2nc3oc4ccccc4c(=O)c3c(=O)n2Cc2ccco2)cc(OC)c1OC,-19.9% (inactive)
23,CCOC(=O)c1c(CSc2cccs2)n(C)c2cc(Br)c(O)c(CN(C)C)c12,-24.1% (inactive)
24,CCOC(=O)c1c(CSc2ccsc2)n(C)c2cc(Br)c(O)c(CN(C)C)c12,-17.3% (inactive)
25,CCN(CC)S(=O)(=O)c1ccc(NC2c3ccccc3C(=O)N2Cc2ccc3c(c2)OCO3)cc1 (stereo not given),-10.7% (inactive)
26,O=S(=O)(NCCc1csc(-c2cccnc2)n1)c1ccc(Cl)s1,-5.88% (inactive)
27,COc1cccc(/C=N/NC(=O)CC2C(=O)NN=C2C)c1O (stereo not given),5.99% (inactive)
